Measurements taken from article PMC5892938, “SARNAclust: Semi-automatic detection of RNA protein binding motifs from immunoprecipitation data”.
Whole data set: some 11,000 sequences, median “log2 fold change” near 0.00022, cut for the highest 2% near 0.34. Some of the results follow.

Each sequence was assayed against GST-SBP-SLBP (stem-loop binding protein) (Homo sapiens, UniProt Q14493 1-270) (assay: targeted RNA Bind-n-Seq; RBNS binding buffer: 25 mM Tris pH 7.5, 150 mM KCl, 3 mM MgCl2, 0.1% Tween, 0.5 mg/mL BSA, 1 mM DTT; 27 nM protein, 750 pM RNA pool; temperature not stated; high values mean tight binding). Settings: protein: recombinant; tags: N-terminal GST and SBP (pGEX6P1-SBP); structured_RNA.
Outline: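 A designed RNA oligo pool, transcribed with T7, was present at 750 pM and incubated in RBNS binding buffer with 27 nM of GST-SBP-tagged protein that had been expressed in Rosetta(DE3) pLysS E. coli and purified with glutathione. After reverse transcription with a 10-nucleotide barcoded primer and PCR, the bound RNA was sequenced as 200-cycle paired-end reads on a MiSeq. Each sequence's binding signal is the DEseq binary-logarithm fold change in read counts, computed after joining reads with FLASH, aligning with HISAT2 and collapsing by barcode.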

Sequence | binding signal
GGUCACGUCUCAAUCAACUCAUUAGAGGGGGGGAAAACCCCUUUGCCCUCAUCUUCAACAGCUCGCAGUCAAG | 0.356 ± 0.431 log2 fold change
GGUCACGUCUCAAUCAACUCAUUAGAGGGGGGGAAAACCCCUUUGCCCUCACCUUCAACAGCUCGCAGUCAAG | 0.303 ± 0.392 log2 fold change
GGUCACGUCUCAAUCAACUCCAUAGAGGGGGGGAAAACCCCUUUACCCUCAUUUUCAACAGCUCGCAGUCAAG | 0.342 ± 0.445 log2 fold change
GGUCACGUCUCAAUCAACUCCAUAGAGGGGGGGAAAACCCCUUUGCCCUCAAUUUCAACAGCUCGCAGUCAAG | 0.426 ± 0.447 log2 fold change
GGUCACGUCUCAAUCAACUCAACAGAGGGGGGGAAAACCCCUUUACCCUCAUUUUCAACAGCUCGCAGUCAAG | 0.422 ± 0.451 log2 fold change
GGUCACGUCUCAAUCAACUCCAUAGAGGGGGGGAAAACCCCUUUGCCCUCAUUUUCAACAGCUCGCAGUCAAG | 0.381 ± 0.414 log2 fold change
GGUCACGUCUCAAUCAACUCUCCAGAGGGGGGGAAAACCCCUUUGCCCUCCAUUUCAACAGCUCGCAGUCAAG | 0.536 ± 0.422 log2 fold change
GGUCACGUCUCAAUCAACUCUUCAGAGGGGGGGAAAACCCCUUUGCCCUCAAUUUCAACAGCUCGCAGUCAAG | 0.337 ± 0.433 log2 fold change
GGUCACGUCUCAAUCAACUCCUACGAGGGGGGGAAAACCCCUUUACCCUCAUCAUCAACAGCUCGCAGUCAAG | 0.348 ± 0.402 log2 fold change
GGUCACGUCUCAAUCAACUCCUACGAGGGGGGGAAAACCCCUUUACCCUCAACCUCAACAGCUCGCAGUCAAG | 0.619 ± 0.434 log2 fold change
GGUCACGUCUCAAUCAACUCACACGAGGGGGGGAAAACCCCUUUACCCUCAUCCUCAACAGCUCGCAGUCAAG | 0.453 ± 0.432 log2 fold change
GGUCACGUCUCAAUCAACUCCUACGAGGGGGGGAAAACCCCUUUACCCUCAAAUUCAACAGCUCGCAGUCAAG | 0.442 ± 0.411 log2 fold change
GGUCACGUCUCAAUCAACUCCUACGAGGGGGGGAAAACCCCUUUACCCUCAUAAUCAACAGCUCGCAGUCAAG | 0.382 ± 0.421 log2 fold change
GGUCACGUCUCAAUCAACUCUUCCCCAGGAGUUUACUCCUGCAUUUUCAACAGCUCGCAGUCAAG | 0.302 ± 0.227 log2 fold change
GGUCACGUCUCAAUCAACUCAUUCCCAGGAGUUUACUCCUGUAAUUUCAACAGCUCGCAGUCAAG | 0.331 ± 0.233 log2 fold change
GGUCACGUCUCAAUCAACUCAACUCCAGGAGUUUACUCCUGUAAUCUCAACAGCUCGCAGUCAAG | 0.456 ± 0.227 log2 fold change
GGUCACGUCUCAAUCAACUCAUCUCCAGGAGUUUCCUCCUGCAUACUCAACAGCUCGCAGUCAAG | 0.323 ± 0.222 log2 fold change
GGUCACGUCUCAAUCAACUCAAUUCCAGGAGUUUCCUCCUGCAUUUUCAACAGCUCGCAGUCAAG | 0.321 ± 0.19 log2 fold change
GGUCACGUCUCAAUCAACUCAGGUCCAGGAGUUUACUCCUGCAAUUUCAACAGCUCGCAGUCAAG | 0.516 ± 0.297 log2 fold change
GGUCACGUCUCAAUCAACUCAGGUCCAGGAGUUUACUCCUGCAAAUUCAACAGCUCGCAGUCAAG | 0.356 ± 0.313 log2 fold change
GGUCACGUCUCAAUCAACUCAAUCUCAGGAGUUUACUCCUGCAAAGUCAACAGCUCGCAGUCAAG | 0.321 ± 0.217 log2 fold change
GGUCACGUCUCAAUCAACUCAUCUUCAGGAGUUUGCUCCUGCAAUCUCAACAGCUCGCAGUCAAG | 0.328 ± 0.197 log2 fold change

Sequence | binding signal
GGUCACGUCUCAAUCAACUCAUCGCCAGGAGUUUACUCCUGCUAAUUCAACAGCUCGCAGUCAAG | 0.301 ± 0.286 log2 fold change
GGUCACGUCUCAAUCAACUCAUGUCCAGGAGUUUACUCCUGCAAUCUCAACAGCUCGCAGUCAAG | 0.371 ± 0.281 log2 fold change
GGUCACGUCUCAAUCAACUCUAGUCCAGGAGUUUACUCCUGUUUAUUCAACAGCUCGCAGUCAAG | 0.313 ± 0.255 log2 fold change
GGUCACGUCUCAAUCAACUCAAUCCCAGGAGUUUUCUCCUGCAAUGUCAACAGCUCGCAGUCAAG | 0.317 ± 0.214 log2 fold change
GGUCACGUCUCAAUCAACUCAAGUCCAGGAGUUUUCUCCUGCAAAGUCAACAGCUCGCAGUCAAG | 0.447 ± 0.258 log2 fold change
GGUCACGUCUCAAUCAACUCUUCUCCCAGGGAAAGCCCUGGUUAACUCAACAGCUCGCAGUCAAG | 0.335 ± 0.269 log2 fold change
GGUCACGUCUCAAUCAACUCUUCUCCCAGGGAAAGCCCUGGCAAUUUCAACAGCUCGCAGUCAAG | 0.428 ± 0.307 log2 fold change
GGUCACGUCUCAAUCAACUCUUCGCCCAGGGAAAGCCCUGGUUAUUUCAACAGCUCGCAGUCAAG | 0.464 ± 0.319 log2 fold change
GGUCACGUCUCAAUCAACUCUUCUCCCAGGGAAACCCCUGGUUAUUUCAACAGCUCGCAGUCAAG | 0.372 ± 0.273 log2 fold change
GGUCACGUCUCAAUCAACUCAAUCUCCAGGGAAAACCCUGGCAAUGUCAACAGCUCGCAGUCAAG | 0.578 ± 0.314 log2 fold change
GGUCACGUCUCAAUCAACUCAAUCUCCAGGGAAAGCCCUGGCAAUGUCAACAGCUCGCAGUCAAG | 0.309 ± 0.299 log2 fold change
GGUCACGUCUCAAUCAACUCUAUCUCCAGGGAAAUCCCUGGCAAUGUCAACAGCUCGCAGUCAAG | 0.418 ± 0.298 log2 fold change
GGUCACGUCUCAAUCAACUCUAUCUCCAGGGAAAUCCCUGGUAAACUCAACAGCUCGCAGUCAAG | 0.306 ± 0.25 log2 fold change
GGUCACGUCUCAAUCAACUCAGUCUCCAGGGAAAUCCCUGGCAAUCUCAACAGCUCGCAGUCAAG | 0.4 ± 0.338 log2 fold change
GGUCACGUCUCAAUCAACUCAGUCUCCAGGGAAAUCCCUGGUAUUUUCAACAGCUCGCAGUCAAG | 0.347 ± 0.308 log2 fold change
GGUCACGUCUCAAUCAACUCUUUCUCCAGGGAAAUCCCUGGCUAUCUCAACAGCUCGCAGUCAAG | 0.375 ± 0.236 log2 fold change
GGUCACGUCUCAAUCAACUCAUUCGCCAGGGAAACCCCUGGGUAUUUCAACAGCUCGCAGUCAAG | 0.329 ± 0.31 log2 fold change
GGUCACGUCUCAAUCAACUCAUUCCCCAGGGAAACCCCUGGCUAACUCAACAGCUCGCAGUCAAG | 0.341 ± 0.323 log2 fold change
GGUCACGUCUCAAUCAACUCAUCUUCCAGGGAAAACCCUGGCUAAUUCAACAGCUCGCAGUCAAG | 0.36 ± 0.265 log2 fold change
GGUCACGUCUCAAUCAACUCAUUUUCCAGGGAAACCCCUGGCUAAUUCAACAGCUCGCAGUCAAG | 0.348 ± 0.267 log2 fold change
GGUCACGUCUCAAUCAACUCUUCCCCCAGGGAAACCCCUGGCUAAUUCAACAGCUCGCAGUCAAG | 0.313 ± 0.254 log2 fold change
GGUCACGUCUCAAUCAACUCAUACGAGGGGGGGAAAACCCCUUUACCCUCAAACUCAACAGCUCGCAGUCAAG | 0.382 ± 0.399 log2 fold change
